The values below come from PubChem BioAssay (EPA / NIEHS).

Results filed as inconclusive are left out. Active and inactive are the calls of the source. The calls were made as follows, unless noted: active = hit-call score of the fitted dose curve at least 0.9, where 1 is the maximum; inactive = score below 0.9.

A short description of test [1]: CCTE_Shafer_MEA_dev_firing_rate_mean: CCTE's Neural Network Formation Assay for Mean Firing Rate, Shafer Lab (AID 2284031). The essentials:
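Primary rat cortical neurons on 48-well MEA plates, exposed from plating day 0 with dosing renewed on DIV 5 and 9. Mean well firing rate over active electrodes, recorded days 5, 7, 9, 12, summarised as trapezoidal AUC.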

Test [2] in a line: CCTE_Shafer_MEA_dev_per_burst_spike_percent: CCTE's Neural Network Formation Assay for Percent of Spikes in a Burst, Shafer Lab (AID 2284032).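 Also: fitted as a decrease in burst spike percentage below DMSO baseline.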 The method, boiled down: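 Rat primary cortical neurons on 16-electrode MEA wells, dosed from plating day 0 for 12 days with renewal on DIV 5 and 9; spikes-in-bursts percentage averaged over bursting electrodes, collapsed as AUC across days 5, 7, 9, 12; loss direction versus DMSO.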

Test [3] in a line: CCTE_Shafer_MEA_dev_active_electrodes_number: CCTE's Neural Network Formation Assay for Number of Active Electrodes, Shafer Lab (AID 2284040; active = hit-call score of the fitted dose curve at least 0.9, where 1 is the maximum;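 also: potency for loss of active electrodes versus DMSO so lower counts are hits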). The method, boiled down: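 Primary rat cortical neurons on 16-electrode MEA wells, exposed from day 0 through day 12 with compound renewed at DIV 5 and 9 feeds. Active electrodes (mean firing ≥5 spikes/min) counted at DIV 5, 7, 9, 12; trapezoidal AUC across days, loss-of-signal versus DMSO.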

Test [4] can be described thus: CCTE_Shafer_MEA_dev_bursting_electrodes_number: CCTE's Neural Network Formation Assay for Number of Bursting Electrodes, Shafer Lab (AID 2284043; active = hit-call score of the fitted dose curve at least 0.9, where 1 is the maximum;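 also: potency is for loss of bursting electrodes relative to DMSO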). The method, boiled down:
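Read-out is the per-well number of electrodes bursting at least once every 2 minutes, recorded on days 5, 7, 9 and 12 and collapsed by trapezoidal area under the curve. Cultures were primary rat cortical neurons on MEA plates, treated continuously from plating.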

Test [5] is described as follows: CCTE_Shafer_MEA_dev_per_burst_interspike_interval: CCTE's Neural Network Formation Assay for Burst Interspike Interval, Shafer Lab (AID 2284044).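 Also: mean spike spacing inside bursts as AUC over recordings on days 5 7 9 12.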 The method, boiled down: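 Spontaneous activity of maturing rat cortical networks is recorded on DIV 5, 7, 9 and 12 under chronic compound exposure beginning at plating. Endpoint: burst interspike interval well-mean, collapsed into trapezoidal AUC and fitted in the negative direction relative to DMSO.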

The nature of test [6]: CCTE_Shafer_MEA_dev_burst_duration_mean: CCTE's Neural Network Formation Assay for Mean Burst Duration, Shafer Lab (AID 2284045). The method, boiled down: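 Read-out: average first-to-last-spike interval within single-electrode bursts, averaged over bursting electrodes per well, then summarised as area under the curve across days 5, 7, 9 and 12. Developing rat cortical networks were exposed from day 0.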

Test [7] in a line: CCTE_Shafer_MEA_dev_interburst_interval_mean: CCTE's Neural Network Formation Assay for Mean Interburst Interval, Shafer Lab (AID 2284046).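 Also: curve fitted for decrease in interburst interval relative to DMSO.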 The method, boiled down: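 Primary rat cortical neurons on PEI-coated 48-well MEA plates (laminin added with cells at plating) (16 electrodes/well), exposed from plating day 0 with renewal at DIV 5 and 9. Mean inter-burst interval averaged over bursting electrodes, AUC across days 5, 7, 9, 12; DMSO baseline.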

A short description of test [8]: CCTE_Shafer_MEA_dev_network_spike_number: CCTE's Neural Network Formation Assay for Number of Network Spikes, Shafer Lab (AID 2284048).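 Also: synchronized bursts across electrodes counted on days 5 7 9 12 and integrated as AUC.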 The method, boiled down:
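Developing networks of primary rat cortical neurons are treated over 12 days starting at plating, with media and compound fully replaced on DIV 5 and 9. Network spike counts from four recording days are integrated as trapezoidal AUC.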

The nature of test [9]: CCTE_Shafer_MEA_dev_network_spike_peak: CCTE's Neural Network Formation Assay for Mean Number of Electrodes in Network Spike, Shafer Lab (AID 2284049). The method, boiled down:
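Rat cortical primary culture, 1.5 x 10^5 cells/well, 48-well MEA (16 electrodes/well). Dosing day 0 through DIV 12, full media/compound exchange DIV 5, 9. AxIS adaptive spike detection; AUC over days 5/7/9/12; loss-of-signal vs DMSO.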

Test [10] is described as follows: CCTE_Shafer_MEA_dev_spike_duration_mean: CCTE's Neural Network Formation Assay for Mean Spike Duration, Shafer Lab (AID 2284051).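 Also: potency for a decrease in mean network spike duration versus DMSO.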 The method, boiled down: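 Spontaneous activity was recorded on days 5, 7, 9 and 12 from rat cortical cultures grown on microelectrode arrays and dosed continuously from day 0, with media and compound renewed after the DIV 5 and 9 recordings. Network-spike duration was collapsed by area under the curve.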

Test [11] is described as follows: CCTE_Shafer_MEA_dev_per_network_spike_spike_number_mean: CCTE's Neural Network Formation Assay for Mean Number of Spikes in a Network Spike, Shafer Lab (AID 2284053). The method, boiled down:
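Mean spike count within each network spike, taken in a 0.05 s window at its peak, was recorded on days 5, 7, 9 and 12 and integrated as trapezoidal area under the curve. Rat cortical cultures on MEA plates received continuous compound from day 0, refreshed at medium changes on DIV 5 and 9.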

A short description of test [12]: CCTE_Shafer_MEA_dev_per_network_spike_spike_percent: CCTE's Neural Network Formation Assay for Percent of Spikes in a Network Spike, Shafer Lab (AID 2284054). The method, boiled down:
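Rat primary cortical cultures, 1.5 x 10^5 cells/well on MEA. Continuous compound exposure d0–12, medium/compound renewed DIV 5, 9. Network-spike spike % (0.05 s peak window), AUC over 4 recordings, DMSO baseline.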

The nature of test [13]: CCTE_Shafer_MEA_dev_LDH: CCTE's Lactate Dehydrogenase Assay for Cytotoxicity in the Neural Network Formation Assay, Shafer Lab (AID 2284068; active = hit-call score of the fitted dose curve at least 0.9, where 1 is the maximum;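 also: exposure for twelve days from plating with re-dosing on DIV 5 and 9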). The method, boiled down:
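Primary rat cortical neurons were cultured on PEI-coated MEA plates and exposed from plating through day 12, with compound renewed at medium changes on DIV 5 and 9. LDH activity was read spectrophotometrically; loss of signal versus DMSO indicates reduced viability.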

Test [14] in a line: CCTE_Shafer_MEA_dev_mutual_information_norm: CCTE's Neural Network Formation Assay for Mutual Information Normalization, Shafer Lab (AID 2284091). The method, boiled down:
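Developing rat cortical networks on 16-electrode MEA wells are treated throughout formation (DIV 0–12). Shared electrode information is recorded four times, converted to area-under-curve, and fitted for decreases against DMSO vehicle.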

Test [15] in a line: CCTE_Shafer_MEA_dev_correlation_coefficient_mean: CCTE's Neural Network Formation Assay for Mean Correlation Coefficient, Shafer Lab (AID 2284093). The essentials: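 Primary rat cortical neurons on PEI-coated 48-well MEA plates (16 electrodes/well) were exposed from plating day 0 through DIV12, with compound renewed at DIV5 and 9. Pairwise spike correlations were averaged per well; trapezoidal AUC across DIV5, 7, 9, 12.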

A short description of test [16]: UKN2_HCS_IMR90_neural_migration: University of Konstanz (UKN) Leist Lab Neural Crest Cell Migration Assay in human induced IMR90 Pluripotent Stem Cells (UKN2) (AID 2284204). The settings on record: actives raise or lower the signal. The essentials: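 Migration of human IMR90-derived neural crest cells into a stopper-defined gap is imaged after 24 h chemical treatment. Activity is fitted bidirectionally relative to DMSO.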

Test [17] is described as follows: IUF_NPC1b_proliferation_BrdU_72hr: Leibniz Research Institute for Environmental Medicine (IUF) 72-hour Neural Progenitor Cell Bromodeoxyuridine (BrdU) Proliferation Assay (NPC1b) (AID 2284207). The method, boiled down: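 Proliferation of primary human neural progenitor cells: 72 h compound treatment at 37C, 5% CO2, pH 7.2-7.6, in EGF/FGF-containing medium. Readout is BrdU uptake (last 16 h) by chemiluminescent ELISA, normalised to DMSO.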

A short description of test [18]: IUF_NPC1a_proliferation_area_72hr: Leibniz Research Institute for Environmental Medicine (IUF) 72-hour Neural Progenitor Cell Proliferation Area Assay (NPC1a) (AID 2284208). The method, boiled down: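 Measured in 3D suspension: each well held one primary hNPC sphere grown with EGF and FGF at pH 7.2-7.6. Compound stayed on for 72 h, then area was imaged; spheres lacking growth factors defined reduced proliferation.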

Test [19] in a line: IUF_NPC1_viability_72hr: Viability Assessment at 72 hours in the Leibniz Research Institute for Environmental Medicine (IUF) Neural Progenitor Cell Proliferation Assay (NPC1) (AID 2284209). The method, boiled down:
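Single spheres (0.25-0.35 mm) of human fetal cortex-derived neural progenitor cells were grown in proliferation medium with EGF and FGF at 37C and 5% CO2. They were exposed for 72 h without renewal, and viability was read by alamar blue resorufin fluorescence.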

Test [20] in a line: CCTE_Mundy_HCI_Cortical_Synap_Neur_Matur_NeuriteSpotCountPerNeuriteLength: CCTE's Synaptogenesis and Neurite Maturation Assay in rat cortical cells for Neurite Spot Count per Neurite Length, Mundy Lab (AID 2284210). The essentials: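 Primary rat cortical neurons, compound exposure DIV 7–12, 288.33 h endpoint. Hoechst, anti-MAP2 and anti-synaptophysin labelling; neurite-associated puncta per neurite length scored by automated imaging relative to DMSO controls.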

Test [21] in a line: CCTE_Mundy_HCI_Cortical_Synap_Neur_Matur_BPCount: CCTE's Synaptogenesis and Neurite Maturation Assay in rat cortical cells for Branch Point Count, Mundy Lab (AID 2284211). The essentials: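 Rat primary cortical cultures, AraC added DIV 5; chemicals dosed DIV 7 through DIV 12. Fixed cells stained for MAP2, synaptophysin and Hoechst; neurite branch points counted by automated high-content imaging, fitted relative to DMSO.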

Test [22] is described as follows: CCTE_Mundy_HCI_Cortical_NOG_NeuriteCount: CCTE's Neurite Outgrowth Assay in rat cortical cells for Neurite Count, Mundy Lab (AID 2284212).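 Also: cells fixed about two days after chemical exposure began.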 The essentials: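 Neurite number per cell from high-content imaging of betaIII-tubulin immunostaining, with Hoechst nuclear counterstain.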
A short description of test [23]: CCTE_Mundy_HCI_Cortical_NOG_NeuriteLength: CCTE's Neurite Outgrowth Assay in rat cortical cells for Neurite Length, Mundy Lab (AID 2284213). The method, boiled down:
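Neurite length was read by high-content imaging of βIII-tubulin-labelled neurites in rat primary cortical cultures. Activity was fitted relative to DMSO.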

Test [24] is described as follows: CCTE_Mundy_HCI_Cortical_Synap_Neur_Matur_NeuriteLength: CCTE's Synaptogenesis and Neurite Maturation Assay in rat cortical cells for Neurite Length, Mundy Lab (AID 2284214). The essentials:
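Rat primary cortical cultures, AraC added DIV 5, dosed DIV 7 through DIV 12 […]. Fixed, MAP2/synaptophysin immunostained with Hoechst; neurite length by high-content imaging, fitted in positive direction versus DMSO.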

On to `CCCCCC(C)(CC)C(=O)NC` (centres undefined), for which the compound was classed as inactive in test [1], in [5], in test [6], in [7], in test [8] and in test [9]. Further, the compound was classed as inactive in test [11], in test [12], in test [14], in [15], in [16] and in [18]. For the same compound, the result in test [19], in test [20], in [21], in [22], in test [23] and in test [24] was inactive. Besides, the AC50 – broadly, the concentration at which the activity in the assay is half-maximal – in [2] was 74.5 µM (active); in test [3], 50 µM (active); in test [4], 50 µM (active); in test [10], 9.92 µM (active); in [13], 50 µM (active); in test [17] it was 85.3 µM (active).
